# Results taken from PubChem BioAssay AID2732 (Emory University Molecular Libraries Screening Center, 2010).
# About 8,200 (3.7%) of roughly 220,000 compounds were called active. This excerpt belongs to a sample that is enriched for actives. Values without a mark were called inactive.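 How the source made its calls: active means compounds that reduced the stress-induced luciferase reporter signal by more than about 70% of percent inhibition (limit read from the data); inactive means the rest.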
# Assay: blockers of ER-stress CHOP reporter expression – cell-based, unfolded protein response, luciferase reporter, primary screen (AID 2732);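 further: 0% = tunicamycin plus vehicle and 100% = wells without tunicamycin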
# Details: CHO-K1 CHOP-promoter luciferase, tunicamycin-induced, 15-18 h; at 10 µM; active compounds read high
row,SMILES,inhibition
1,O=C1NC(=O)N(Cc2ccco2)C(=O)/C1=C\c1ccc(-c2ccc(F)cc2)o1,4.85%
2,COc1ccc(CN2C(=O)NC(=O)/C(=C\c3ccc(OC)c(OC)c3OC)C2=O)cc1,-5.09%
3,Cc1ccc(CN2CCCC(C(=O)c3ccc4c(c3)OCO4)C2)cc1C (stereo not given),-2.37%
4,CCCCn1c(O)c(C(CC)=NCc2ccco2)c(=O)[nH]c1=O,6.6%
5,COc1ccc(NC(=O)N2CCC3(CC2)OCCO3)c(OC)c1,18.7%
6,CC1(C)Cc2c(C#N)c(N3CCNCC3)nc(-c3ccco3)c2CS1,3.49%
7,O=C(CSC1c2ccccc2-c2ccccc21)N/N=C/c1ccccc1,97.3% (active)
8,COc1cc(C(c2c(O)c3ccccc3oc2=O)c2c(C)n(C)n(-c3ccccc3)c2=O)ccc1O (stereo not given),8.54%
9,O=C(O)COc1ccccc1/C=C1\C(=O)NC(=O)N(CCC2=CCCCC2)C1=O,-7.81%
10,CCCCCCCCCCCCn1ccc(=N)cc1,90.9% (active)
11,Cc1ccc(-n2c(C)cc(/C=C3\C(=O)NC(=O)N(C)C3=O)c2C)cc1C,78.5% (active)
12,CC(c1ccccc1)(c1ccccc1)c1ccncc1,34.4%
13,CCOC(=O)c1ncn2c1[C@@H]1CCCN1C(=O)c1cc(OC)ccc1-2,-1.91%
14,CCC(=NCCCO)c1c(O)n(-c2ccc(OC)cc2)c(=O)[nH]c1=O,14.6%
15,CCN1c2nc3c(C)cccn3c(=O)c2CC2(C(=O)N(C)C(=O)N(C)C2=O)C1C (stereo not given),6.18%
16,Cc1ccnc(-n2c(C)cc(/C=C3\C(=O)NC(=S)N(C)C3=O)c2C)c1,-16.7%
17,CCOP(=O)(OCC)C(O)c1ccc(OC)cc1OC (stereo not given),1.95%
18,O=C(CCNS(=O)(=O)c1ccccc1)Nc1ccc(Cl)cc1C(=O)c1ccccc1,-12.3%
19,CN(C)c1ccc(/C=C2\CC3C4CC=C5CC(O)CCC5(C)C4CCC3(C)C2=O)cc1 (stereo not given),96% (active)
20,CCCCCn1c(=O)c(C(=O)NCc2ccccn2)c(O)c2ccccc21,40.5%
21,O=C(COC(=O)c1ccccc1)Nc1ccc(Cl)cc1C(=O)c1ccccc1,80.1% (active)
22,CCC(=O)CC(c1ccc([N+](=O)[O-])cc1)c1c(O)c2ccccc2oc1=O (stereo not given),-16.6%
23,COc1ccc2c(c1O)-c1cccc3c1[C@@H](C2)N(C)CC3,-0.63%

row,SMILES,inhibition
1,COc1ccc(NC(=O)c2cn(CCC#N)nc2-c2ccc([N+](=O)[O-])cc2)cc1,-2.78%
2,CCCCCCN=C(CC)c1c(O)n(CCCC)c(=O)[nH]c1=O,106% (active)
3,COc1ccc(-n2c(-c3ccccc3)nc3ccccc3c2=O)cc1,-0.77%
4,CC(=O)c1c(O)c(C)c(O)c(Cc2c(O)c3c(c(C(=O)/C=C/c4ccccc4)c2O)OC(C)(C)C=C3)c1O,-9.85%
5,O=C(O)C1C2CCC(O2)C1C(=O)O (stereo not given),-11.8%
6,CCN1CCN(c2ccc([N+](=O)[O-])cc2C#N)CC1,8.37%
7,Cc1ccc(-n2c(-c3ccc([N+](=O)[O-])cc3)nc3ccccc3c2=O)cc1,-10.7%
8,CN(C)CC1Oc2ccccc2OC1(O)c1ccccc1 (stereo not given),88.8% (active)
9,CCCCC(=O)N/N=C/c1c(O)n(-c2ccccc2)c(=O)[nH]c1=O,-1.28%
10,C=CCN1CCC2(C)c3cc(O)ccc3CC1[C@@H]2C (stereo not given in full),9.89%
11,Cc1cc(C=C2C(=O)NC(=O)NC2=O)c(C)n1-c1ccncc1,16.7%
12,CCC1(C)CC(CCNCc2ccc(N(C)C)cc2)(c2ccc(F)cc2)CCO1 (stereo not given),8.31%
13,Cc1ccc2c(c1)C1CN(C)CCC1N2C(=O)Cn1nnc(-c2ccccc2F)n1 (stereo not given),3.99%
14,CC(=C1C(=O)c2ccccc2C1=O)N1CCN(CCN=Cc2c(O)n(C)c(=O)n(C)c2=O)CC1,-9.11%
15,CC(=O)N1CN2CN(C(C)=O)CC(C(=O)c3ccc(Br)cc3)(C2)C1,5.64%
16,CCCCCn1c(=O)c(C(=O)Nc2c(C)n(C)n(-c3ccccc3)c2=O)c(O)c2ccccc21,89.7% (active)
17,O=c1[nH]c(=O)n(CCc2ccccc2)c(O)c1/C=N/N1CCOCC1,-18.4%
18,O=C1NC(=O)N(CCc2ccc(F)cc2)C(=O)/C1=C/C=C/c1ccccc1,79.8% (active)
19,Cn1c(O)c(C(=Nc2ccc(F)cc2)c2ccccc2)c(=O)n(C)c1=O,2.66%
20,CN1CCN(C(=S)SCC(=O)Nc2ccc(Cl)cc2C(=O)c2ccccc2)CC1,35%
21,COC(=O)N(c1ccc(OC)cc1)P1(=S)OCCC(C)O1 (stereo not given),-1.61%
22,O=c1[nH]c(=O)n(CCc2ccc(F)cc2)c(O)c1/C=N/N1CCCCC1,3.76%
